Results filed as inconclusive are left out. Entries that show only a call come without a potency. Some structures have more than one record in an assay (separate samples or runs), and their calls can disagree. Calls of active or inactive are those of the source. Calls come from the whole dose curve; as a rule, active = well fitted curve in the direction sought with a large enough effect; inconclusive = small, poorly fitted or top-dose-only effect, or another doubt; inactive = no such curve, though single readings can be large; an effect the other way counts as inactive or inconclusive.
What was measured:
[1] = molecular target: Chromobox protein homolog 1 (Homo sapiens) (UniProt P83916); assay: qHTS Validation Assay for Inhibitors of HP1-beta Chromodomain Interactions with Methylated Histone Tails (AID 488953); note: nearly all actives have a fitted effect of over 50% in size; note: potency is the fitted concentration of half-maximal effect
Outline: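 Measured as loss of AlphaScreen luminescence from streptavidin donor and nickel acceptor beads (10 ug/mL final) bridging HP1-beta and biotin-H3(1-18)K9me3, each 50 nM. Compounds met the preassembled complex for 30 min at RT.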

[2] = molecular target: Methanococcus maripaludis chaperonin (MmCpn) (UniProt Q6LX38); assay: High-Throughput Screening for Modulators of Cytosolic Chaperonin Activity: MmCpn Primary Screen (AID 488978);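 note: 50 nM MmCpn enzyme hydrolysing 30 µM ATP at 37 °C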
Outline: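 MmCpn at 50 nM final was preincubated 5 min at RT with compound. ATP was then added at 30 uM final for 10 min at 37 C. ADP formed was detected by Transcreener HTRF (665/590 nm).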

[3] = molecular target: Transient receptor potential cation channel subfamily V member 1 (Homo sapiens) (UniProt Q8NER1); assay: HTS Assay for Compounds that Act as Enhancers of the Vanilloid Receptor 1 (AID 488979)
Outline: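 Calcium influx kinetics via Fluo-8 (480/520 nm) in TRPV1-expressing cells, 2000/well cultured overnight at 35.5C. Compound-alone read 3 min (agonist phase), followed by EC20 capsaicin challenge for 2 min (enhancer phase).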

[4] = molecular target: Thyrotropin receptor (Homo sapiens) (UniProt P16473); assay: qHTS Assay for Antagonists of the Thyroid Stimulating Hormone Receptor (AID 488980); note: series mostly up to about 58 µM
Outline: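 TSHR-transfected HEK293 cells (2000/well) in HEPES-buffered HBSS with 70 uM RO 20-1724 were stimulated with 4 nM TSH (EC80, final) in the presence of compound. cAMP was measured by HTRF competition after lysis and 30 min at RT.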

[5] = molecular target: D(1A) dopamine receptor (Homo sapiens) (UniProt P21728); assay: HTS Assay for Allosteric Agonists of the Human D1 Dopamine Receptor: Primary Screen for Agonists (AID 488981)
Outline: (§1)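 Calcium flux in an inducible, force-coupled HEK293 Trex D1 line (overnight at 30 C): agonist mode is the 180 s kinetic read after compound; potentiator mode is the following 180 s read after dopamine at EC20.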

[6] = molecular target: D(1A) dopamine receptor (Homo sapiens) (UniProt P21728); assay: HTS Assay for Allosteric Agonists of the Human D1 Dopamine Receptor: Primary Screen for Potentiators (AID 488982)
Outline: as §1

[7] = molecular target: D(1A) dopamine receptor (Homo sapiens) (UniProt P21728); assay: HTS Assay for Allosteric Agonists of the Human D1 Dopamine Receptor: Primary Screen for Antagonists (AID 488983);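 note: calcium flux response to an EC80 dopamine challenge measured with no-wash dye; nearly all actives have a fitted effect of over 65% in size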; note: potency is the fitted concentration of half-maximal effect
Outline: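 Screening of inducible HEK293 T-REx D1 cells: compound first, EC80 dopamine 180 s later, each phase read kinetically for calcium over 180 s.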

[8] = Validation screen for small molecules that induce genotoxicity in human embryonic kidney (HEK293T) cells expressing luciferase-tagged ELG1 (AID 493106)
Outline: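 Reporter-gene quantitative HTS in HEK293T cells carrying luciferase-tagged ELG1, whose level climbs under genotoxic stress. Compound exposure lasts 16 hr at 37 °C before luciferase detection.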

[9] = molecular target: ATPase family AAA domain-containing protein 5 (Homo sapiens) (UniProt Q96QE3); assay: Validation screen for small molecules that inhibit ELG1-dependent DNA repair in human embryonic kidney (HEK293T) cells expressing luciferase-tagged ELG1 (AID 493107);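 note: cells co-treated with the DNA-damaging agent 5-fluorouridine alongside compound; series mostly up to about 46 µM; inhibitors lower the ELG1-luciferase luminescence signal; nearly all actives have a fitted effect of over 70% in size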
Outline: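 Quantitative HTS in HEK293T cells carrying luciferase-tagged ELG1, stimulated with 5-fluorouridine alongside compound for 16 hr. Loss of luciferase signal marks inhibition of ELG1 response.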

Sequence of Chromobox protein homolog 1 (Homo sapiens) (P83916 whole entry, looked up): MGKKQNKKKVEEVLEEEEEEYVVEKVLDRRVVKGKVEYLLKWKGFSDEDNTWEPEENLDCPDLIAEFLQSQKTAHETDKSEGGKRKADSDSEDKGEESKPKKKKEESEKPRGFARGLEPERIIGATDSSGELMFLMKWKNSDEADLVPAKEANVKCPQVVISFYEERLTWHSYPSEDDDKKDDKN
Sequence of Methanococcus maripaludis chaperonin (MmCpn) (Q6LX38 1-543): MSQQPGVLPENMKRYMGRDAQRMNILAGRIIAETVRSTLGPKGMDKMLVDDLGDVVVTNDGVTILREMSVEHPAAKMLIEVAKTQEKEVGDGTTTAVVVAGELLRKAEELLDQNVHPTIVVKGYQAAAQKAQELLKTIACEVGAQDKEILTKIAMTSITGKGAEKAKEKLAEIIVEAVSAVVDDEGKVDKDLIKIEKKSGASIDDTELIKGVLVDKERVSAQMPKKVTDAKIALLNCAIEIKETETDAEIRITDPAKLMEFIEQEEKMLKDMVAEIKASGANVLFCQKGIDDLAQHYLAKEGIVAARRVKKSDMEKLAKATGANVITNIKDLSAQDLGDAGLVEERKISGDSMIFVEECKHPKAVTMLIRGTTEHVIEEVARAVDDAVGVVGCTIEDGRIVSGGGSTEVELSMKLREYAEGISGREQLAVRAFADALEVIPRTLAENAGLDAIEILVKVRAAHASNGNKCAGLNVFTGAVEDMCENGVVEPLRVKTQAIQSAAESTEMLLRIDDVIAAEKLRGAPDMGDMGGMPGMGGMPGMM
Sequence of Thyrotropin receptor (Homo sapiens) (P16473 whole entry, looked up): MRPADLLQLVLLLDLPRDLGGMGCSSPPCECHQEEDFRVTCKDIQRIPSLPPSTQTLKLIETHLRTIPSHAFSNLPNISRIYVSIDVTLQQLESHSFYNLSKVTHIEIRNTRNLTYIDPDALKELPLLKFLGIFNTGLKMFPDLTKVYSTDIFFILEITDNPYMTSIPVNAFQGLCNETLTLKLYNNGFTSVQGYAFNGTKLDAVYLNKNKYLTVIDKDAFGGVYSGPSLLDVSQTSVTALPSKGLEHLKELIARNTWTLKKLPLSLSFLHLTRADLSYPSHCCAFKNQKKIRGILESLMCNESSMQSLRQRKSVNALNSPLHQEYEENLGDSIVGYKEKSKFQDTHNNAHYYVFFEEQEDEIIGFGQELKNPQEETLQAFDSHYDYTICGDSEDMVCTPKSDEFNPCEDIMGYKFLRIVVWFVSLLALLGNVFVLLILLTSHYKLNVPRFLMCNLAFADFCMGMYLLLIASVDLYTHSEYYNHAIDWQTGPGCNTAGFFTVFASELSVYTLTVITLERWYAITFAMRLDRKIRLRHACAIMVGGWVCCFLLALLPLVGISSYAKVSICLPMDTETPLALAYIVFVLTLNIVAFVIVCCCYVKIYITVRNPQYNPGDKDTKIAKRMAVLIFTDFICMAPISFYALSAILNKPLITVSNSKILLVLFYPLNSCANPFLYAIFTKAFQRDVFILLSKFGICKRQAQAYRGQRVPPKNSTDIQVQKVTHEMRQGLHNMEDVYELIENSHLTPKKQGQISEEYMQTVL
Sequence of Transient receptor potential cation channel subfamily V member 1 (Homo sapiens) (Q8NER1 whole entry, looked up): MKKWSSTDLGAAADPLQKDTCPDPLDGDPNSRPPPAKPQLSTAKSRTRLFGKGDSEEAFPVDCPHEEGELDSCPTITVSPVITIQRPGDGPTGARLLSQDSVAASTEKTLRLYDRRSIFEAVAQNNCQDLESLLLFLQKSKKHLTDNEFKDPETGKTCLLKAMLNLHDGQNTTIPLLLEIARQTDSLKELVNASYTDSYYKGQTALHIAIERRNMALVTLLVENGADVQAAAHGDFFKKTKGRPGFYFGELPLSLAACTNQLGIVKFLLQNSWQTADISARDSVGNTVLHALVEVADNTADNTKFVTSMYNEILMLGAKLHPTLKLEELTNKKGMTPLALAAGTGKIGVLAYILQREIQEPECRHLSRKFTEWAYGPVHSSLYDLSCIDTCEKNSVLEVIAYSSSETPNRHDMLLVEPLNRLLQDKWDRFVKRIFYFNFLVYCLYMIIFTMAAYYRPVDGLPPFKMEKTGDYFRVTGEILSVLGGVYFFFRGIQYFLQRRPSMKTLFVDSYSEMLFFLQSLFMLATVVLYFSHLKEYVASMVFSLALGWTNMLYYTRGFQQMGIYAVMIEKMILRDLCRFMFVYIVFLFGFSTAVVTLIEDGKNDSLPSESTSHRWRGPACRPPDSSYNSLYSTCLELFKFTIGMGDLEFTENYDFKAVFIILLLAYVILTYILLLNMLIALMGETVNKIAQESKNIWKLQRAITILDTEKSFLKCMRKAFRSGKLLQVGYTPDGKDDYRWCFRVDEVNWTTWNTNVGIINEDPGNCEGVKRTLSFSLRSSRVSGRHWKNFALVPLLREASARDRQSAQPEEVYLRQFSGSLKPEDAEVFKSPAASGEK
Sequence of ATPase family AAA domain-containing protein 5 (Homo sapiens) (Q96QE3 whole entry, looked up, the tested form may be a part): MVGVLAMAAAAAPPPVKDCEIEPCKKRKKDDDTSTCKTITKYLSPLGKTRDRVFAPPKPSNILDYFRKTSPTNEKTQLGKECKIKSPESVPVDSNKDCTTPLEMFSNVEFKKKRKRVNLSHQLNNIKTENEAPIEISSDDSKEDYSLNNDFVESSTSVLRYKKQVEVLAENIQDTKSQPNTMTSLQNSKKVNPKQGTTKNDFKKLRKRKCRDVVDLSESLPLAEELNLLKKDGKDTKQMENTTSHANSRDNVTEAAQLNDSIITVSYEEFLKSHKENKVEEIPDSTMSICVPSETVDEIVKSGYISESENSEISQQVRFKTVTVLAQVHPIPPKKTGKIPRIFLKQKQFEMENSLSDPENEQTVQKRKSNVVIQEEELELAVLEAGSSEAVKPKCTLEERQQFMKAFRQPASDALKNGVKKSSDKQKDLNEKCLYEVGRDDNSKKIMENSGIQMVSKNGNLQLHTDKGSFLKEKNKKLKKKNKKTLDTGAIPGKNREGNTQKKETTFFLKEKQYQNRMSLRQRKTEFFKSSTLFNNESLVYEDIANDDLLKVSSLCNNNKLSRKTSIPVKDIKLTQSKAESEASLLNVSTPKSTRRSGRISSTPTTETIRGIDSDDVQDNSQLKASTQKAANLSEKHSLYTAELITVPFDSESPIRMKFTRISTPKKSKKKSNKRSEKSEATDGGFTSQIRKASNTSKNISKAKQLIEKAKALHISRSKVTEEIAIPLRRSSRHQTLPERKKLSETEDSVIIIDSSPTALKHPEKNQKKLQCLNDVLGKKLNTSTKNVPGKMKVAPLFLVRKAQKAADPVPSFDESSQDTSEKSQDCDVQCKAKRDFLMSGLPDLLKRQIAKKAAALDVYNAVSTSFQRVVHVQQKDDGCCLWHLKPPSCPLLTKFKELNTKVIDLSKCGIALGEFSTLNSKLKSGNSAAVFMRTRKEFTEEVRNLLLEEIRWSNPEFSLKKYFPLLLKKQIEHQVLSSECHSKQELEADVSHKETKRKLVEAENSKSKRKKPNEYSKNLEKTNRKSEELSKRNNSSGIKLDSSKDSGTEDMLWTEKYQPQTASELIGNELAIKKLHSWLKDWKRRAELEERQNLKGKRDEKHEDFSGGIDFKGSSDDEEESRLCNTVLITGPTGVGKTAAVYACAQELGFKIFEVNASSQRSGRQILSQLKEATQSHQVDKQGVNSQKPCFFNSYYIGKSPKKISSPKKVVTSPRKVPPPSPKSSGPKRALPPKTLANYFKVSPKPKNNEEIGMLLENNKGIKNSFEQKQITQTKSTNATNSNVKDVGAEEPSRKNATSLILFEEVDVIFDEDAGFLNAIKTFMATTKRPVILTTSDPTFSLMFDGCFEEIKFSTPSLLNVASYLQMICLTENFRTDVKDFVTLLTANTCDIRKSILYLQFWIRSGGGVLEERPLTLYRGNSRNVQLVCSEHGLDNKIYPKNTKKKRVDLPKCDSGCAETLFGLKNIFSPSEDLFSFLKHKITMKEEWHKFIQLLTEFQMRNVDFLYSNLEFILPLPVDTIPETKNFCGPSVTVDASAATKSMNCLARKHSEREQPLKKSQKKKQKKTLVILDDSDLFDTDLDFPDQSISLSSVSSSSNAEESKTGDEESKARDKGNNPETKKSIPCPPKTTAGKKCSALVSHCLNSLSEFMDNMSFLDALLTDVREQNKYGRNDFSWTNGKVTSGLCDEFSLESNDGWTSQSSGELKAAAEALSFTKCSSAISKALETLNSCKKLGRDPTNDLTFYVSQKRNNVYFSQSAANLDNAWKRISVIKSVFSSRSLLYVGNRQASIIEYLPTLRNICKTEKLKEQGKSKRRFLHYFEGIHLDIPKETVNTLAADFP
Sequence of D(1A) dopamine receptor (Homo sapiens) (P21728 whole entry, looked up): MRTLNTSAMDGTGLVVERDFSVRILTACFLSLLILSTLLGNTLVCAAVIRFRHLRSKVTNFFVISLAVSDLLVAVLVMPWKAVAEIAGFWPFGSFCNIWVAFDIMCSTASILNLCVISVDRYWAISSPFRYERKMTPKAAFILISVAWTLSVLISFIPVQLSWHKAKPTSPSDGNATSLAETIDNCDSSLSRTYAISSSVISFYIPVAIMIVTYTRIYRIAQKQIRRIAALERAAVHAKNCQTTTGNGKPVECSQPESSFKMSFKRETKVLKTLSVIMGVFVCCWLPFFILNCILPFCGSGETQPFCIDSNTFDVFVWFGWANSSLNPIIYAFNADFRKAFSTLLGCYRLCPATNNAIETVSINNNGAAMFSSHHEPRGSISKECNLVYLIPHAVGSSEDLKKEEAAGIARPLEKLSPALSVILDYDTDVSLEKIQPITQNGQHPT

Structure (SMILES)	Potency [1]	outcome [2]	outcome [3]	outcome [4]	Potency [5]	outcome [6]	Potency [7]	outcome [8]	Potency [9]
CC(Cc1ccc(O)cc1)NCC(O)c1cc(O)cc(O)c1 (configuration not stated)	inactive	inactive	inactive	inactive	inactive	inactive	inactive	inactive	inactive
C[C@@H](N)Cc1cnc[nH]1	inactive	inactive	inactive	inactive	inactive	inactive	inactive	inactive	inactive
C[C@]12CCC3C(CC[C@H]4C[C@H](O)CC[C@]34C)C1CC[C@@H]2C(=O)CO (some centres not stated)	inactive	inactive	inactive	inactive	inactive	inactive	inactive	inactive	inactive
COc1cc(C(O)CN)ccc1O (configuration not stated)	inactive	inactive	inactive	inactive	inactive	inactive	inactive	inactive	inactive
c1ccc2sc(C3(N4CCCCC4)CCCCC3)cc2c1	inactive	inactive	inactive	inactive	inactive	inactive		inactive	inactive
C#CCOC(=O)C1=CCCN(C)C1	inactive	inactive	inactive	inactive	inactive	inactive	inactive	inactive	inactive
C=CCN1CC[C@]23CCCCC2[C@H]1Cc1ccc(O)cc13 (some centres not stated)	inactive	inactive	inactive	inactive	inactive	inactive	inactive	inactive	inactive
O=C(Cc1ccc(Cl)c(Cl)c1)N1CCCCC1CN1CCCC1 (configuration not stated)	inactive	inactive	inactive	inactive	inactive	inactive	inactive	inactive	inactive
NC(CP(=O)(O)O)C(=O)O (configuration not stated)	inactive	inactive	inactive	inactive	inactive	inactive	inactive	inactive	inactive
CC1=NN=C(c2ccc(N)cc2)c2cc3c(cc2C1)OCO3	inactive	inactive	inactive	inactive	inactive	inactive	inactive	inactive	inactive
NCCc1c[nH]c2ccc(O)cc12	inactive	inactive	inactive	inactive	inactive	inactive	inactive	inactive	inactive
C[N+]1(C)C2CCC1CC(OC(=O)C(CO)c1ccccc1)C2 (configuration not stated)	inactive	inactive	inactive	inactive	inactive	inactive	inactive	inactive	inactive
CCn1cc(C(=O)O)c(=O)c2cc3c(cc21)OCO3	6.7 nM (active)								
Cn1cnc(CCN)c1	inactive	inactive	inactive	inactive	inactive	inactive	inactive	inactive	inactive
Clc1cnc(Oc2ccc(Oc3ncc(Cl)cc3Cl)cc2)c(Cl)c1	inactive	inactive	inactive	inactive	inactive	inactive	inactive	inactive	inactive
C[C@@H]1O[C@H](C[N+](C)(C)C)C[C@H]1O	inactive	inactive	inactive	inactive	inactive	inactive	inactive		inactive
CCCN(CCC)[C@@H]1CCc2ccc(O)cc2C1	inactive	inactive	inactive	inactive	inactive	inactive	10000 nM (active)	inactive	inactive
C[N+]1(C)C2CC(OC(=O)[C@H](CO)c3ccccc3)CC1C1OC12 (some centres not stated)	7.5 nM (active) and inactive								
c1ccc(CCCN2CCN(CCOC(c3ccccc3)c3ccccc3)CC2)cc1	8.4 nM (active)	inactive	inactive	inactive	inactive	inactive		inactive	
NC(=O)CN1CC(O)CC1=O (configuration not stated)	inactive	inactive	inactive	inactive	inactive	inactive	inactive	inactive	inactive
NC(CCP(=O)(O)O)C(=O)O (configuration not stated)	inactive	inactive	inactive	inactive	inactive	inactive	inactive	inactive	inactive
CCCN(CCC)C1CCc2ccc(O)cc2C1 (configuration not stated)	inactive	inactive	inactive	inactive	inactive	inactive		inactive	inactive
O=C(O)[C@@H]1CCN1	inactive	inactive	inactive	inactive	inactive	inactive	inactive	inactive	inactive
CCCN1CCO[C@@H]2c3cc(O)ccc3OC[C@H]21	inactive	inactive	inactive	inactive	inactive	inactive	inactive	inactive	inactive
NCc1cc(=O)[nH]o1	inactive	inactive	inactive	inactive	inactive	inactive	inactive	inactive	inactive
CC(=O)[C@H]1CCC2C3CC[C@H]4C[C@H](O)CC[C@]4(C)C3CC[C@@]21C (some centres not stated)	inactive	inactive	inactive	inactive	inactive	inactive	inactive	inactive	inactive
CCCCc1ccc(C(=O)O)nc1	inactive	inactive	inactive	inactive	inactive	inactive	inactive	inactive	inactive

From PubChem BioAssay (NCATS)
